SMILES strings stand for the structures. Values without a mark were called inactive. Records with an inconclusive call do not appear. Calls of active or inactive are those of the source. Unless noted, calls come from the whole dose curve; as a rule, active = well fitted curve in the direction sought with a large enough effect in the repeat runs; inconclusive = weak or mixed curves; inactive = no such curve, though single readings can be large; an effect the other way counts as inactive or inconclusive.

A short description of assay [1]: qHTS assay to identify small molecule agonists of the estrogen receptor alpha (ER-alpha) signaling pathway in the presence of an antagonist - cell viability counter screen (AID 1259386).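 Note: cells exposed to compounds for 22 h at 37 °C before the viability read; nearly all actives have a fitted effect of over 30% in size.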 To be noted: VM7Luc4E2 viability, CellTiter-Fluor fluorescence, 22 h; series mostly up to 92.4 µM. The essentials:
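VM7Luc4E2 cells (endogenous full-length ER-alpha, 4×ERE-luciferase) were held 5 days in phenol red-free medium with 10% charcoal-stripped FBS, plated, then given 10.0nM ICI-182,780 and compounds at 15 concentrations for 22hr at 37C; viability read by CellTiter-Fluor fluorescence.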
(In general: In qHTS, concentration-response curves come from the screen itself.)

For assay [2], the target named is Progesterone receptor (Homo sapiens) (UniProt P06401). The assay is described as follows: qHTS assay to identify small molecule agonists of the progesterone receptor (PR) signaling pathway (AID 1346784; calls by dose curve; note: nearly all actives have a fitted effect of over 30% in size). To be noted: PR-UAS-bla HEK293T, beta-lactamase FRET ratio, 16 h; series mostly up to 92.4 µM. The method, boiled down: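 PR-UAS-bla HEK 293T cells carrying a UAS-driven beta-lactamase reporter were seeded in medium with 2% charcoal-stripped FBS, preincubated 6 hr at 37C, then exposed to compounds in DMSO for 16 hr; agonism was read by LiveBLAzer B/G FRET fluorescence.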

For assay [3] the target is unchanged. The assay is described as follows: qHTS assay to identify small molecule antagonists of the progesterone receptor (PR) signaling pathway (AID 1346795; active = well fitted inhibition curve with a large enough effect in the signal ratio in the repeat runs, not every such curve was filed as active; the % refers to the signal ratio). To be noted: PR-UAS-bla HEK293T, beta-lactamase FRET ratio, 16 h; series mostly up to 92.4 µM. The essentials:
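PR-UAS-bla HEK293T cells carrying a UAS-driven beta-lactamase reporter were plated in medium with 2% charcoal-stripped FBS and rested 6 hr at 37C. Compounds were added with 1 nM R5020 (final) for 16 hr, then FRET substrate loaded 2 hr at room temperature.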

The nature of assay [4]: qHTS assay to identify small molecule antagonists of the progesterone receptor (PR) signaling pathway - cell viability counter screen (AID 1346798). Note: nearly all actives have a fitted effect of over 50% in size. The note with it: PR-UAS-bla HEK293T viability, CellTiter-Glo luminescence, 16 h; series mostly up to 92.4 µM. The method, boiled down: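 PR-UAS-bla HEK293T cells in medium with 2% charcoal-stripped FBS were treated with compounds plus R5020 for 16 hr at 37C. Cell viability was then read by CellTiter-Glo luminescence after 30 min at room temperature in the same wells.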

A short description of assay [5]: qHTS assay to identify small molecule antagonists of the TGF-beta/Smad signaling pathway - cell viability counter screen (AID 1346824). Note: nearly all actives have a fitted effect of over 50% in size. To be noted: SBE-bla HEK293T viability, CellTiter-Glo luminescence; series mostly up to 76.8 µM. The method, boiled down:
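SBE-bla HEK 293T cells, incubated overnight, then compound plus 0.25 ng/mL TGF-beta1 (stock added) for 5 hr at 37 C. Viability was read in the same wells by CellTiter-Glo luminescence after 30 min at room temperature.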

The nature of assay [6]: qHTS assay to identify small molecule agonists of the TGF-beta/Smad signaling pathway - cell viability counter screen (AID 1346829). Note: top concentration of the series differs between compounds; nearly all actives have a fitted effect of over 45% in size. The note with it: SBE-bla HEK293T viability, CellTiter-Glo luminescence, 5 h; series mostly up to 76.8 µM. The essentials:
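Tox21 qHTS format: SBE-bla HEK 293T cells treated with DMSO-dissolved compounds for 5 hr; CellTiter-Glo luminescence after 30 min at room temperature.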

In assay [7] the target is Thyrotropin-releasing hormone receptor (Homo sapiens) (UniProt P34981). Kind of assay: qHTS assay to identify small molecule antagonists of the thyrotropin-releasing hormone receptor (TRHR) signaling pathway (AID 1346877; active = well fitted inhibition curve with a large enough effect in the repeat runs, not every such curve was filed as active). The note with it: TRHR-HEK293, TRH-induced calcium fluorescence, antagonist mode; series mostly up to 51.3 µM. The method, boiled down: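 TRHR-expressing HEK293 cells were seeded, cultured 18 h at 37 °C, then loaded with calcium dye for 2 h. Compounds were pre-incubated 5 min at room temperature before 1 nM TRH (final) was added, and kinetic fluorescence was recorded for 3 min.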

For assay [8] the target is unchanged. Kind of assay: qHTS assay to identify small molecule agonists of the thyrotropin-releasing hormone receptor (TRHR) signaling pathway (AID 1346891; calls by dose curve). To be noted: TRHR-HEK293 calcium fluorescence, agonist mode; series mostly up to 57.6 µM. The essentials: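 TRHR-expressing HEK293 cells were plated 18 h at 37 °C/5% CO2, loaded with calcium dye 2 h at 37 °C, then given compound in DMSO; fluorescence was read kinetically for 3 min at 1 s intervals.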

A short description of assay [9]: Human pregnane X receptor (PXR) small molecule agonists, qHTS cell viability counter screen (AID 1346977). Note: nearly all actives have a fitted effect of over 50% in size. To be noted: PXR-Luc HepG2 viability, CellTiter-Fluor, 24 h; series mostly up to 92.4 µM. The essentials: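 PXR-Luc HepG2 cells in medium with 5% charcoal-stripped FBS were pre-incubated 5hr, then exposed to compounds for 24hr at 37C. Viability was read in the same wells by CellTiter-Fluor fluorescence, reagent added after 23hr with a 1hr incubation.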

A short description of assay [10]: Caspase-3/7 induction in HepG2 cells by small molecules, qHTS assay (AID 1346978). Note: nearly all actives have a fitted effect of over 15% in size. To be noted: HepG2 caspase-3/7 activation, Caspase-Glo luminescence, 17 h; series mostly up to 92.4 µM. The method, boiled down:
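Wild-type HepG2 cells, 2,000/well, settled 5 hr at 37 C and 5% CO2, then compound-treated for 17 hr; caspase-3/7 activity read by luminescent Caspase-Glo 3/7 after 30 min at room temperature.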

Assay [11] in a line: Caspase-3/7 induction in CHO-K1 cells by small molecules, qHTS cell viability counter screen (AID 1346979). Note: nearly all actives have a fitted effect of over 35% in size. The note with it: CellTiter-Fluor fluorescence, 17 h; series mostly up to 92.4 µM. The essentials:
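Wild-type CHO-K1 cells were seeded at 1,500 per well, rested 5hr at 37 C, then exposed to compounds in DMSO. After 16hr, CellTiter-Fluor reagent was added and fluorescence read 1hr later as the viability measure.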

A short description of assay [12]: Caspase-3/7 induction in CHO-K1 cells by small molecules, qHTS assay (AID 1346980). Note: nearly all actives have a fitted effect of over 15% in size. The note with it: CHO-K1 caspase-3/7 induction, Caspase-Glo luminescence, 17 h; series mostly up to 92.4 µM. The essentials:
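Wild-type CHO-K1 cells exposed to compounds for 17hr at 37 C, 5% CO2. Caspase-3/7 activity then measured by Caspase-Glo 3/7 luminescence after 30min at room temperature.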

Assay [13] is described as follows: Caspase-3/7 induction in HepG2 cells by small molecules, qHTS cell viability counter screen (AID 1346981). Note: nearly all actives have a fitted effect of over 30% in size. To be noted: CellTiter-Fluor fluorescence, 17 h; series mostly up to 92.4 µM. The method, boiled down: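 Wild-type HepG2 cells (2,000/well) were allowed to settle for 5 hr at 37 C, 5% CO2, then dosed with compounds in DMSO by pin transfer. After 16 hr at 37 C, CellTiter-Fluor was added and fluorescence read 1 hr later.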

The target in assay [14] is Nuclear receptor subfamily 1 group I member 2 (Homo sapiens) (UniProt O75469). The assay is described as follows: Human pregnane X receptor (PXR) small molecule agonists, qHTS assay (AID 1346982). Note: nearly all actives have a fitted effect of over 35% in size. Note: potency is the fitted concentration of half-maximal effect. To be noted: PXR-Luc HepG2, CYP3A4 luciferase reporter, 24 h; series mostly up to 92.4 µM. The method, boiled down:
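PXR-Luc HepG2 cells (CYP3A4 promoter-driven luciferase) were seeded in medium with 5% charcoal-stripped FBS, left 5 hr at 37 C, then exposed to compounds in DMSO for 24 hr. Luminescence was read after ONE-Glo addition.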

The target of assay [15] is Nuclear receptor subfamily 1 group I member 2 (Rattus norvegicus) (UniProt Q9R1A7). Kind of assay: Rat pregnane X receptor (rPXR) activation by small molecules, qHTS assay (AID 1346983). Note: nearly all actives have a fitted effect of over 20% in size. To be noted: rPXR luciferase reporter cells, One-Glo luminescence, 24 h; stronger effect = higher value. The essentials: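 Cell-based rPXR activation assay: rPXR cells, 2,000 per well, rested 5hr at 37 C, then exposed to compounds in DMSO for 24 hr at 37 C. Luciferase activity read by One-Glo luminescence after 30 min at room temperature.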

Assay [16] deals with Nuclear receptor subfamily 1 group I member 2 (Homo sapiens) (UniProt O75469). The assay is described as follows: CYP3A4 induction through human pregnane X receptor (PXR) by small molecules, qHTS assay (AID 1346984). Note: nearly all actives have a fitted effect of over 40% in size. The note with it: DPX-2 HepG2 PXR, CYP3A4-luciferin luminescence, 24 h; series mostly up to 46.1 µM. The essentials:
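DPX-2 cells (HepG2 co-transfected with PXR and CYP3A4 promoter-luciferase) treated with compounds 24 h at 37C; luciferin-IPA CYP3A4 substrate 3uM final added for 3 h, then One-Glo; luminescence read. qHTS format.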

In assay [17] the target is Acetylcholinesterase (Homo sapiens) (UniProt P22303). The assay is described as follows: Acetylcholinesterase (AChE) small molecule antagonists: colormetric cell-based qHTS assay (AID 1347395; calls by dose curve; note: nearly all actives have a fitted effect of over 30% in size). To be noted: SH-SY5Y cells AChE activity, colorimetric (Ellman); series mostly up to 115 µM. The essentials: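 SH-SY5Y cells, plated overnight at 37 C, were exposed to compounds for 30 min at 37 C and 5% CO2. Acetylthiocholine plus DTNB was then added, and thiocholine from endogenous AChE was quantified colorimetrically after 90 min at 37 C.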

The nature of assay [18]: qHTS assay to identify small molecule agonists of the TGF-beta/Smad signaling pathway (AID 1346859; active = well fitted activation curve with a large enough effect in the signal ratio in the repeat runs, not every such curve was filed as active; the % refers to the signal ratio). The note with it: SBE-bla HEK293T, TGF-beta/Smad beta-lactamase reporter, 5 h; series mostly up to 76.8 µM. The essentials: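 HEK 293T cells stably carrying a beta-lactamase reporter driven by the Smad binding element were seeded overnight, exposed to DMSO-dissolved compounds for 5 hr at 37 C, 5% CO2, then loaded with FRET substrate for 2 hr at room temperature.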

Assay [19] can be described thus: qHTS assay to identify small molecule agonists of the progesterone receptor (PR) signaling pathway - cell viability counter screen (AID 1346799; calls by dose curve; note: nearly all actives have a fitted effect of over 45% in size). To be noted: PR-UAS-bla HEK293T viability, CellTiter-Glo luminescence, 16 h; series mostly up to 92.4 µM. The essentials:
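PR-UAS-bla HEK293T cells, 3,000 per well in medium with 2% charcoal-stripped FBS, were preincubated 6 hr at 37C, then exposed to compounds for 16 hr; viability was read as CellTiter-Glo luminescence after 30 min at room temperature.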
% is set by controls: 0 for no effect and ±100 for the full control effect.

Sequence of Progesterone receptor (Homo sapiens) (P06401 whole entry, looked up): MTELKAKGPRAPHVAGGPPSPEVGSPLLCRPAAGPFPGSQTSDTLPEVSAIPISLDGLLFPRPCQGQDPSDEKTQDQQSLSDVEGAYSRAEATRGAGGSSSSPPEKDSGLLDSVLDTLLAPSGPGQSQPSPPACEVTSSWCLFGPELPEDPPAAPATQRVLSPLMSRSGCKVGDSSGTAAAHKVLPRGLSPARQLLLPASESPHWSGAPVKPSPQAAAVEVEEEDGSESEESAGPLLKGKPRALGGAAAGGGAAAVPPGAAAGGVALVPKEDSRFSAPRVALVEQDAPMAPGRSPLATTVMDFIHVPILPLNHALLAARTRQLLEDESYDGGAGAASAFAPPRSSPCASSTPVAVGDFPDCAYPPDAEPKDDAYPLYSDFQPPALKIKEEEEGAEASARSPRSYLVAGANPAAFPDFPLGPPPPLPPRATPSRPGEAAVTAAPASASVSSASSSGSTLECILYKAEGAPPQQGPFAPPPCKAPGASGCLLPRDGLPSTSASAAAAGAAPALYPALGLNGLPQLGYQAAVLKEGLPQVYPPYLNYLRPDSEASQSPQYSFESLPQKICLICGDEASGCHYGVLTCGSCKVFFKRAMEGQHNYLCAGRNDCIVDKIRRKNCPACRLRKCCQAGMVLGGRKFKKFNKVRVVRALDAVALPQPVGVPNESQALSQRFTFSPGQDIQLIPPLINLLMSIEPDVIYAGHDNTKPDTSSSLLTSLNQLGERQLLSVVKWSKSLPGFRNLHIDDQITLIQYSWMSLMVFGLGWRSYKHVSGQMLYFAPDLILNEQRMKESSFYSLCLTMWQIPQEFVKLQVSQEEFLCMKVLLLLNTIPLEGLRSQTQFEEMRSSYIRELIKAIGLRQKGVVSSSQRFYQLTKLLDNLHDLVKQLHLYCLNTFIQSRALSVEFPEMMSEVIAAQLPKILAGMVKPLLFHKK
Sequence of Nuclear receptor subfamily 1 group I member 2 (Homo sapiens) (O75469 whole entry, looked up): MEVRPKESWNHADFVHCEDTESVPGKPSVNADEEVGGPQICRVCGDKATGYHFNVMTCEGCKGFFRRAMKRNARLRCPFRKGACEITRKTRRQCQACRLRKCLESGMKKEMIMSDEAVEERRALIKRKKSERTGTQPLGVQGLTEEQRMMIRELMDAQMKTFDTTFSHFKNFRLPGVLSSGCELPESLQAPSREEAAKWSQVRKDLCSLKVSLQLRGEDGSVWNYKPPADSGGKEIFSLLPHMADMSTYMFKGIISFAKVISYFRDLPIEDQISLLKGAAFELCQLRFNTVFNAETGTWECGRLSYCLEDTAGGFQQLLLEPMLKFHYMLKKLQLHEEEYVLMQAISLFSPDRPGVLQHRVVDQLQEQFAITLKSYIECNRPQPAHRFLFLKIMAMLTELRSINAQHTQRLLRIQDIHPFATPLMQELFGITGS
Sequence of Thyrotropin-releasing hormone receptor (Homo sapiens) (P34981 whole entry, looked up): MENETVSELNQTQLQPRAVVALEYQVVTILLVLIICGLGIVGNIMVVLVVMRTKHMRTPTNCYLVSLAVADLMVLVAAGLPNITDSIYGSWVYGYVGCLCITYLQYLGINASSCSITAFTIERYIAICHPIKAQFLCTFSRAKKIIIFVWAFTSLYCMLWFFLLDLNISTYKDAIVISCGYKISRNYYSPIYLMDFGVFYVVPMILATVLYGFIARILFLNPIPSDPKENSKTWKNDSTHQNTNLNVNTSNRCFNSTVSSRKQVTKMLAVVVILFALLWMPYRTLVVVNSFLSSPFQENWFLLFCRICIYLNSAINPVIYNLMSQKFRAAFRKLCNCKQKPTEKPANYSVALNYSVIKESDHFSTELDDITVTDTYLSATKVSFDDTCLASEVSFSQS
Sequence of Acetylcholinesterase (Homo sapiens) (P22303 whole entry, looked up): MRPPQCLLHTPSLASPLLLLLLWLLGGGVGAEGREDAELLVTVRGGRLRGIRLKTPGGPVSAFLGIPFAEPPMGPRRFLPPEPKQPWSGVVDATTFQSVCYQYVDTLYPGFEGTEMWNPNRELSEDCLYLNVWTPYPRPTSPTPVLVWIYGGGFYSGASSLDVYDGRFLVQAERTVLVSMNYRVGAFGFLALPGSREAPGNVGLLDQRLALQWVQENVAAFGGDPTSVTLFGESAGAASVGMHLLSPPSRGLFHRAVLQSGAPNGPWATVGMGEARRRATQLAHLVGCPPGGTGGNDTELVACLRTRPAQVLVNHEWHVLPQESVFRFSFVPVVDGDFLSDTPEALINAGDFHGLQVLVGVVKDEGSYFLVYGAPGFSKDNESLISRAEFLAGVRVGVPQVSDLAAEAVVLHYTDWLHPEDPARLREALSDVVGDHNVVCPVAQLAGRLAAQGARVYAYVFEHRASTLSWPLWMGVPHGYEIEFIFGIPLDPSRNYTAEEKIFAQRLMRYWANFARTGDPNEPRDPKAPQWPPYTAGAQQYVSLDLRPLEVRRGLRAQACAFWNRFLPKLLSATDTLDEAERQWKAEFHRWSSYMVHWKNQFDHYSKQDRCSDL
Sequence of Nuclear receptor subfamily 1 group I member 2 (Rattus norvegicus) (Q9R1A7 whole entry, looked up): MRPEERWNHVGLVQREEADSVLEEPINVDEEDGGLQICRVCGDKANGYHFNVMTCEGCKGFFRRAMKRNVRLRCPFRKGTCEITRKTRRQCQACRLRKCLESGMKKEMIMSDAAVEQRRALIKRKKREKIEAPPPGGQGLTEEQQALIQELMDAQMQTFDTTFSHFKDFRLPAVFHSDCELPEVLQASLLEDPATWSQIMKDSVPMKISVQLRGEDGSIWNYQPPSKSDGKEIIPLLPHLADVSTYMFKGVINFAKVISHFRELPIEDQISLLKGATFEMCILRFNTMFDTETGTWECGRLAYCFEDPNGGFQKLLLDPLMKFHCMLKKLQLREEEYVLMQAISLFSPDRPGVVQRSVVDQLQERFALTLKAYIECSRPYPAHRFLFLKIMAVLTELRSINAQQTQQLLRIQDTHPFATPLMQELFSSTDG

Take `C=CCN1C[C@H](C)N([C@H](c2ccc(C(=O)N(CC)CC)cc2)c2cccc(OC)c2)C[C@H]1C`: the Potency result in assay [1], in [2], in assay [3], in assay [4], in [5] and in assay [6] was “inactive” in each case. For the same compound, the Potency entry in assay [7], in assay [9], in assay [10], in [11], in assay [12] and in assay [13] was “inactive” each time. Moreover, the Potency result in assay [17] was “inactive”. The outcome in assay [8] and in [16] was inactive. Moreover, in assay [14], the Potency was 11.9 µM (active). Further, the max activation in [15] is 5.88%.

`O=C(Cl)OCCOCCOC(=O)Cl`: the Potency entry in [1], in [2], in assay [3], in assay [4], in [5] and in [6] was “inactive” in each case. For the same compound, the Potency result in assay [9], in [10], in assay [12], in assay [13], in [14] and in assay [17] was “inactive” throughout. Moreover, in assay [18], the result was inactive.

On to `C[N+](C)(C)CC1CO1` (stereo not given), for which the Potency result in assay [1], in [2], in [3], in [4], in [5] and in assay [6] was “inactive” in each case. For the same compound, the Potency entry in [7], in [9], in [10], in assay [11], in [12] and in assay [13] was “inactive” throughout. The Potency result in assay [14] and in [17] was “inactive” in each case. Also, in [8], the outcome was inactive.

As to `O=[N+]([O-])c1cc(Cl)c(Cl)cc1Cl`, the Potency result in [1], in assay [2], in [3], in assay [4], in [19] and in [5] was “inactive” in each case. Moreover, the Potency result in [6], in assay [9], in assay [10], in assay [11], in assay [12] and in [13] was “inactive” in each case. Moreover, the Potency result in [14] and in [17] was “inactive” in each case.

Take `C1CCNCC1`: the Potency result in [1], in [2], in [3], in assay [4], in assay [19] and in [5] was “inactive” throughout. For the same compound, the Potency entry in assay [6], in [9], in assay [10], in assay [11], in assay [12] and in assay [13] was “inactive” throughout. For the same compound, the Potency result in assay [14] and in assay [17] was “inactive” in each case.

As to `C=CCSSCC=C`, the Potency entry in assay [1], in assay [2], in [3], in assay [19], in [5] and in [6] was “inactive” throughout. The Potency entry in assay [7], in [9], in assay [10], in [11], in assay [12] and in [13] was “inactive” throughout. Also, the Potency entry in assay [14] and in [17] was “inactive” throughout. Further, the result in assay [18] and in assay [8] was inactive.

For `Cc1cccc(C)c1NC1=NCCCS1`, the Potency entry in [1], in [2], in assay [3], in assay [4], in assay [19] and in [5] was “inactive” in each case. Besides, the Potency entry in assay [6], in assay [7], in assay [9], in assay [10], in [11] and in [12] was “inactive” in each case. The Potency entry in [13], in assay [14] and in [17] was “inactive” throughout. Further, the outcome in [8] was inactive.

For the origin of these results see PubChem BioAssay (Tox21).
